Screening data deposited in PubChem by several laboratories.
tim23-1 inh: inhibits growth of tim23-1 mutant yeast; S. cerevisiae tim23-1 growth, BacTiter-Glo luminescence, 24 h; inhibition, % at 20 µM; 330,000 tested, 1.3% active; AID 463212;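 active means growth inhibition of the mutant yeast at or above 50%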;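 further: temperature-sensitive mutant grown at 25 °C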
TIM10 inh: growth inhibitors of TIM10 yeast strain; S. cerevisiae TIM10 strain growth, BacTiter-Glo luminescence, 24 h; inhibition, % at 10 µM; 330,000 tested, 1.4% active;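 active means inhibition of 40% or more at the single tested concentration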;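 further: wild-type TIM10 isogenic control strain grown at permissive 25 °C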
NLRP3 yeast inh: blocks the NALP3 inflammasome reconstituted in yeast | Yeast reconstituted NLRP3/ASC/caspase-1, beta-gal luminescence, 24 h | inhibition, % at 10 µM | 330,000 tested, 0.39% active;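 active means inhibition of 50% or more; inactive means inhibition below 50%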
PfHsp90 set2: inhibits growth of yeast expressing Plasmodium falciparum Hsp90 | AID 504621 | S. cerevisiae expressing PfHsp90, BacTiter-Glo ATP, 48 h; yeast lacking PDR1 and PDR3 efflux regulators | inhibition, % at 9.4 µM | 310,000 tested, 0.32% active;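 active means every replicate shows inhibition above about 80%, whatever the replicate mean, limit read from the data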
tim10-1 inh: growth inhibitors of tim10-1 mutant yeast. S. cerevisiae tim10-1 ts strain growth, BacTiter-Glo, 24 h. inhibition, % at 20 µM. 330,000 tested, 2.2% active. AID 463190;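 active means inhibition of at least 40%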;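 further: mutant grown at 25 °C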
TIM10 conf: confirmation of TIM10 yeast growth inhibitors; shares compounds with TIM10 inh; S. cerevisiae tim10 strain growth, BacTiter-Glo luminescence, 24 h; inhibition, % at 10 µM; 4,600 tested, 63% active;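 active means inhibition of yeast growth at or above a set limit in either of two replicates at 10 µM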; further: this counterscreen used the strain with wild-type TIM10
Large screens that a line does not name were inactive (follow-up assays come after a bar, where shown). Most compounds without a hit are left out; they make up all but 3.7% or so of the library.

CNc1ccc(/C=C/C(=O)c2cccc3ccccc23)cc1[N+](=O)[O-]	TIM10 inh 45 | TIM10 conf inactive
CN(C)c1ccc(C(C#N)c2ccccc2)nn1 (stereo not drawn)	none
O=C(Cc1cccs1)N/N=C/C=C\c1ccco1	none
CN1CCC(=NNC(=O)CN(c2ccc([N+](=O)[O-])cc2)S(=O)(=O)c2ccccc2)CC1	TIM10 inh 40 | TIM10 conf 31
O=C(c1ccc(CSc2ccc(Cl)cc2)cc1)N1CCCC1	none
Cc1[nH]c2ccccc2c1/C=N/Nc1nc(Nc2ccccc2)nc(N2CCOCC2)n1	TIM10 inh 52 | TIM10 conf 35
O=C(/C=C1\C(=O)Nc2ccccc21)/C=C1\C(=O)Nc2ccccc21	none (no result: tim23-1 inh, TIM10 inh, NLRP3 yeast inh, tim10-1 inh)
Cc1cc(C)cc(NC(=S)NCc2ccc3c(c2)OCO3)c1	TIM10 inh 41.7 | TIM10 conf inactive
O=c1c2cc(Br)ccc2nc(-c2ccc(Cl)cc2)n1O	none (no result: tim23-1 inh, TIM10 inh, NLRP3 yeast inh, tim10-1 inh)
COc1ccccc1/C=C/C1(C(=O)NC2CCCC2)CC(=O)N1c1ccc(F)cc1 (stereo not drawn)	TIM10 inh 41.4 | TIM10 conf inactive
O=C(Nc1ccncc1)c1cc(-c2ccccn2)nc2ccccc12	none
Cc1ccc(-c2cc(N)nc(-c3ccccc3)c2)cc1	none
Cc1ccc(C2CC(C(F)(F)F)n3ncc(C(=O)NCc4ccco4)c3N2)cc1 (stereo not drawn)	TIM10 inh 47.5 (no result: PfHsp90 set2) | TIM10 conf 31.7
Cc1ccc2nc(CSc3nc(C)ccc3C#N)[nH]c2c1	TIM10 inh 61 | TIM10 conf 48
CCCCC(=O)Nc1cc(OC)c(NC(=O)C2CCCCC2)cc1OC	none (no result: PfHsp90 set2)
COC(=O)c1sccc1NC(=O)CSCCc1ccccn1	none
COc1cc(NS(=O)(=O)c2cn(C)cn2)cc(OC)c1OC	none
COc1cccc(C(=O)N/N=C(/c2ccccc2)c2ccccn2)c1	TIM10 inh 40.1 | TIM10 conf inactive
CC(C)Cn1c(C(C)C)nc([N+](=O)[O-])c1S(=O)(=O)c1ccc(F)cc1	TIM10 inh 40.2 | TIM10 conf inactive
Cc1cccc(NC(=O)c2cc([N+](=O)[O-])ccc2NCC2CCCO2)n1 (stereo not drawn)	TIM10 inh 49 | TIM10 conf 43
O=C(Nc1ccc2oc(-c3ccccc3)nc2c1)c1ccccc1F	TIM10 inh 65 | TIM10 conf 54
O=S(=O)(c1cccc(C(F)(F)F)c1)N1CCN(C(=S)NCc2ccco2)CC1	none
Cc1ccc2c(c1)c1nc3ccccc3nc1n2CCN1CCOCC1	TIM10 inh 48 | TIM10 conf inactive
Cc1c(Cl)ccc2sc(NC(=O)C3CC3)nc12	TIM10 inh 44 | TIM10 conf 38
CO/N=C(\c1nonc1N)N1CCN(c2ccc(Cl)cc2[N+](=O)[O-])CC1	TIM10 inh 43 (no result: PfHsp90 set2) | TIM10 conf 31
CSc1ccc(C(=S)N2CCCC2)cc1	TIM10 inh 59.2 | TIM10 conf inactive
c1cc(-c2nnc3sc(C4CCCCC4)nn23)ccn1	TIM10 inh 40.7 | TIM10 conf inactive
CCOC(=O)CSc1nc2ccc(N)cc2s1	none
N#CC(C#N)=C1C=CC=CN1/C(=C\c1ccccc1)C(=O)c1cccs1	TIM10 inh 42.6 | TIM10 conf inactive
CC(C)n1c(N2CCN(C(=O)Nc3ccccc3)CC2)nc2ccccc21	TIM10 inh 44.0 | TIM10 conf 43.2
COc1ccc(NC(=O)C2CCN(S(=O)(=O)c3cccc4nonc34)CC2)cc1OC	none
COCCn1c(C)cc(C(=O)COC(=O)C23CC4CC(CC(O)(C4)C2)C3)c1C	none (no result: PfHsp90 set2)
Cc1ccc2nc(N3CCN(Cc4ccc(F)cc4)C3=O)c(C)cc2c1	TIM10 inh 46 | TIM10 conf 60
Cc1cc(C)n(CC(=O)N2c3ccccc3Sc3ccc(C(F)(F)F)cc32)n1	TIM10 inh 42 | TIM10 conf inactive
Oc1[nH]c2ccccc2c1N=Nc1nc(Nc2ccccc2)nc(N2CCOCC2)n1	none
CSCCC(NS(=O)(=O)c1ccc(C)cc1)C(=O)N1CCN(S(=O)(=O)c2ccc(F)cc2)CC1 (stereo not drawn)	none
O=C(Nc1ccccc1-c1ccccc1)NC1CC2CCCC(C1)N2CCc1ccccc1 (stereo not drawn)	none
COCc1[nH]nc2c1C(c1sccc1C)C(C#N)=C(N)O2 (stereo not drawn)	TIM10 inh 53 | TIM10 conf 28
Nc1ccc(-c2nc3ncccc3o2)c(Cl)c1	TIM10 inh 41.6 | TIM10 conf inactive
CC(C)Nc1cc(C(F)(F)F)nc(-c2ccccn2)n1	none (no result: PfHsp90 set2)
COc1ccc(-c2cc(=O)c3ccccc3[nH]2)cc1	none
